For eight sequences, binding signal results are on record in paper PMC7862700, “An all-to-all approach to the identification of sequence-specific readers for epigenetic DNA modifications on cytosine”.

Holding throughout (assay): DAPPL (digital affinity profiling via proximity ligation, sequencing); 10 mM Tris-HCl pH 7.5, 50 mM NaCl, 1 mM DTT, 4% glycerol, room temperature, 30 min; GST-TFs on glutathione beads, 16-mer random dsDNA library, 0.1% formaldehyde crosslink after washing; high values mean tight binding
Holding throughout (conditions): protein: recombinant; tags: N-terminal GST; dsDNA, one strand shown

One assay addresses T1, ERF (Homo sapiens, UniProt P50548 1-548).
T1 sequence: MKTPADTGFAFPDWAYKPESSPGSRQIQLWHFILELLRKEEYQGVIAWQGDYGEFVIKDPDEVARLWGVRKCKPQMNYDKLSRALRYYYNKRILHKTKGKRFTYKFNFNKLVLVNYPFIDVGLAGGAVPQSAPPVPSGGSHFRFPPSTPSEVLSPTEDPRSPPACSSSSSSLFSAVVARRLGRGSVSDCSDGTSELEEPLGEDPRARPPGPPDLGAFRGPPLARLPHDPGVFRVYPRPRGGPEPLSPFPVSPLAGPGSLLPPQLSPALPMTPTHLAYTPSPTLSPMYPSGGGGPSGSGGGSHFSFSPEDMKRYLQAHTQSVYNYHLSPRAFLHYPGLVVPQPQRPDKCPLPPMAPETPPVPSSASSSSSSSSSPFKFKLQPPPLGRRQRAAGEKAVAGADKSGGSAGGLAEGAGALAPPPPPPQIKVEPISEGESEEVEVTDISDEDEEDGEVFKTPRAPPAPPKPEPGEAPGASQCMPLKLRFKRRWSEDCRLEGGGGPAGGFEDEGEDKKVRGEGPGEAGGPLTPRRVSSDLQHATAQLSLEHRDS
Summed up: (§1)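 A tag-only sample was pooled with DNA-barcoded human transcription factors that had been expressed in yeast as GST fusions and captured on glutathione beads. The pools were incubated for 30 min at room temperature with 200 nmole of a random double-stranded 16-mer DNA library in Tris/NaCl/DTT/glycerol buffer, then washed, crosslinked with 0.1% formaldehyde, proximity-ligated (BsaI/T4 ligase, 1 h, 37 °C), PCR-amplified and sequenced on an Illumina NextSeq500. Binding signal is each hexamer's read frequency for a factor divided by its frequency for the tag-only sample.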

For the next assay, the target named is T2, ETV3L (Homo sapiens, UniProt Q6ZN32 1-361).
T2 sequence: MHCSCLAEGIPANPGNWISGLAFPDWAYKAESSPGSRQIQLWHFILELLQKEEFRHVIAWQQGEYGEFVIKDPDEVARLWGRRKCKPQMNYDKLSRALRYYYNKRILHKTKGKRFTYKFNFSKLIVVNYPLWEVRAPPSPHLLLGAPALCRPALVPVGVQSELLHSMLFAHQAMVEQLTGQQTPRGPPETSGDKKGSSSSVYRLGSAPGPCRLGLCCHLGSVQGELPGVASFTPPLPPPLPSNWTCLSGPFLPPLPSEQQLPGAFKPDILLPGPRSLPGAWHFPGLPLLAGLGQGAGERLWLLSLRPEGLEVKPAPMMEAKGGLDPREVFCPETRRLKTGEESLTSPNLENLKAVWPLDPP
The gist of the method:
as §1

For another assay, the target named is T3, SPDEF (Homo sapiens, UniProt O95238 1-335).
T3 sequence: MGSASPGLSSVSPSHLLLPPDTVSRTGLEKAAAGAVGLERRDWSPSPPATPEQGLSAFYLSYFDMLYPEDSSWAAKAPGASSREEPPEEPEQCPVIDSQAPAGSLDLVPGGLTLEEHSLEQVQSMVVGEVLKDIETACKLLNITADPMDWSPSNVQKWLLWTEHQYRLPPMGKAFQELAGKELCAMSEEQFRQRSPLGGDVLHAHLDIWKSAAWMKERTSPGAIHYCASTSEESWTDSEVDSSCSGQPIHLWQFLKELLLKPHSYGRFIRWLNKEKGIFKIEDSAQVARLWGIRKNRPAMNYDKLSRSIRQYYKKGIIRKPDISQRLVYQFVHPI
The gist of the method: as §1

The next assay concerns the target T4, ELF5 (Homo sapiens, UniProt Q9UKW6-2 1-255).
T4 sequence: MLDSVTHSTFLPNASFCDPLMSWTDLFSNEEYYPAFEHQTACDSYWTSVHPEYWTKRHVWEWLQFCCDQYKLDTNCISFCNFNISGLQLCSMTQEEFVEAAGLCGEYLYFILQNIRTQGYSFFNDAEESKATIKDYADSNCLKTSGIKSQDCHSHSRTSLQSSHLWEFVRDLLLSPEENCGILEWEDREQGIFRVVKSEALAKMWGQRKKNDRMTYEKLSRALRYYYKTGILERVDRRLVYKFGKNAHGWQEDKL
The gist of the method: as §1

The target of another assay is T5, ETV3 (Homo sapiens, UniProt P41162-2 1-143).
T5 sequence: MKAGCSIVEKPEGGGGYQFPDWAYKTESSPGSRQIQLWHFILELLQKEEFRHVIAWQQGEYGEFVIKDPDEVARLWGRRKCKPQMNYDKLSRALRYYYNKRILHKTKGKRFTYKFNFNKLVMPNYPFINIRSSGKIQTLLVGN
The gist of the method: as §1

For the next assay, the target named is ETV6 (Homo sapiens, UniProt P41212 1-452). Summed up: as §1
Sequence of ETV6 (P41212 whole entry): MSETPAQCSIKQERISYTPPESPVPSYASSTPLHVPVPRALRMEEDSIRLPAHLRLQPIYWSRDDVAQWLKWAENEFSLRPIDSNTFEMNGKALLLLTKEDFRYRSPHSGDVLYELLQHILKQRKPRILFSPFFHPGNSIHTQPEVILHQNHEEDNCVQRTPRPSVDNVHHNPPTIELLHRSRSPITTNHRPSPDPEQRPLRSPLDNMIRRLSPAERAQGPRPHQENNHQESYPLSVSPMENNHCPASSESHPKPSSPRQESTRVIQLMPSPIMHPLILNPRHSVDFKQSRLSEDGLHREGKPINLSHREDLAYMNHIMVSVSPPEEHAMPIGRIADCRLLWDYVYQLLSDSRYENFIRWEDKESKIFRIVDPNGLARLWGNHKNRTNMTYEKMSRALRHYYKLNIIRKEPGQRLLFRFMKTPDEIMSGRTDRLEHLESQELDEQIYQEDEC
The target in the next assay is T6, ETS2 (Homo sapiens, UniProt P15036 1-469).
T6 sequence: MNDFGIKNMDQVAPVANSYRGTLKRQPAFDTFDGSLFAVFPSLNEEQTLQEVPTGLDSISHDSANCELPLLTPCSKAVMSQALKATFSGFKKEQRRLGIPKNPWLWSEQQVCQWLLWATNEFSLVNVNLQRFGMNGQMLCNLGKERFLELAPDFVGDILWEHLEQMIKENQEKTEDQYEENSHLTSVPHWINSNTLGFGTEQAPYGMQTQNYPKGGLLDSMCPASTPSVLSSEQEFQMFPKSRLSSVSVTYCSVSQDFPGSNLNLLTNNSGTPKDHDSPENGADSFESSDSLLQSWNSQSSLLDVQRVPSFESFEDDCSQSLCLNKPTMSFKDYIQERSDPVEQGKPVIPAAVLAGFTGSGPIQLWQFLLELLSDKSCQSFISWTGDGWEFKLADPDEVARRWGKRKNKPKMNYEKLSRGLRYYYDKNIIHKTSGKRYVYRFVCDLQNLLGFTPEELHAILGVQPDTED
The gist of the method: as §1

The target of a further assay is T7, ETV7 (Homo sapiens, UniProt Q9Y603 1-341).
T7 sequence: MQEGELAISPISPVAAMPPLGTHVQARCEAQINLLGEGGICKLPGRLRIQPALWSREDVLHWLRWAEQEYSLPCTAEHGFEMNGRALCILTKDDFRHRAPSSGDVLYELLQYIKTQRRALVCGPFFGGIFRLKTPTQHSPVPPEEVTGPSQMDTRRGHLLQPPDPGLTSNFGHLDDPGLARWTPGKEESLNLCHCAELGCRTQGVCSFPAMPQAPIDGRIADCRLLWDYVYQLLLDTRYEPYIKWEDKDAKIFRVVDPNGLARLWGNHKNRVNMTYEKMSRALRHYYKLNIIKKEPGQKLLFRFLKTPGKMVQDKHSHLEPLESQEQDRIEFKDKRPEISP
Summed up: as §1

Turning to CACCAA, the binding signal with ERF was 1.18 fold enrichment (6-mer frequency, TF over GST control); with ETV3L it was 1.06 fold enrichment (6-mer frequency, TF over GST control); with SPDEF, 1.03 fold enrichment (6-mer frequency, TF over GST control); with ELF5, 1.03 fold enrichment (6-mer frequency, TF over GST control); with ETV3, 1.1 fold enrichment (6-mer frequency, TF over GST control); in the assay with ETV6, 1.07 fold enrichment (6-mer frequency, TF over GST control).
As for CGAACT, the binding signal was 1.16 fold enrichment (6-mer frequency, TF over GST control) with ERF; 1.12 fold enrichment (6-mer frequency, TF over GST control) with ETV3L; 1.18 fold enrichment (6-mer frequency, TF over GST control) in the assay with ETS2; 1.15 fold enrichment (6-mer frequency, TF over GST control) in the assay with ETV7; 1.07 fold enrichment (6-mer frequency, TF over GST control) in the assay with ELF5; 1.18 fold enrichment (6-mer frequency, TF over GST control) with ETV3. For the same sequence, the binding signal with ETV6 is 1.13 fold enrichment (6-mer frequency, TF over GST control).
Consider ATCGCA, for which the binding signal with ERF is 1.06 fold enrichment (6-mer frequency, TF over GST control); in the assay with ETV3L it was 1 fold enrichment (6-mer frequency, TF over GST control); in the assay with ETS2, 1.02 fold enrichment (6-mer frequency, TF over GST control); in the assay with ETV7 it was 1.03 fold enrichment (6-mer frequency, TF over GST control); with ETV3, 1.03 fold enrichment (6-mer frequency, TF over GST control).
For AAAGCT, the binding signal in the assay with ERF was 1.02 fold enrichment (6-mer frequency, TF over GST control); with ETV3L it was 1.01 fold enrichment (6-mer frequency, TF over GST control); in the assay with ETS2, 1.03 fold enrichment (6-mer frequency, TF over GST control); in the assay with ETV7, 1.03 fold enrichment (6-mer frequency, TF over GST control); in the assay with ELF5, 1.01 fold enrichment (6-mer frequency, TF over GST control); with ETV3, 1.04 fold enrichment (6-mer frequency, TF over GST control). In addition, the binding signal with ETV6 was 1.09 fold enrichment (6-mer frequency, TF over GST control).
Consider CCGAAG, for which the binding signal with ERF was 1.16 fold enrichment (6-mer frequency, TF over GST control); with ETV3L it was 1.02 fold enrichment (6-mer frequency, TF over GST control); in the assay with ETS2 it was 1.08 fold enrichment (6-mer frequency, TF over GST control); in the assay with ETV3, 1.02 fold enrichment (6-mer frequency, TF over GST control).
Consider TCTGGG, for which the binding signal in the assay with ERF is 1.16 fold enrichment (6-mer frequency, TF over GST control); with ETV3L, 1.11 fold enrichment (6-mer frequency, TF over GST control); in the assay with SPDEF, 1.07 fold enrichment (6-mer frequency, TF over GST control); with ETV7 it was 1.07 fold enrichment (6-mer frequency, TF over GST control); with ELF5, 1.08 fold enrichment (6-mer frequency, TF over GST control); with ETV3, 1.09 fold enrichment (6-mer frequency, TF over GST control). Further, the binding signal with ETV6 is 1.14 fold enrichment (6-mer frequency, TF over GST control).
Consider ATAAAG, for which the binding signal was 1.02 fold enrichment (6-mer frequency, TF over GST control) with ERF; 1.01 fold enrichment (6-mer frequency, TF over GST control) with ETV3L; 1 fold enrichment (6-mer frequency, TF over GST control) with ETS2; 1.09 fold enrichment (6-mer frequency, TF over GST control) in the assay with ETV7; 1.03 fold enrichment (6-mer frequency, TF over GST control) with ELF5; 1.05 fold enrichment (6-mer frequency, TF over GST control) with ETV3. The binding signal in the assay with ETV6 was 1.03 fold enrichment (6-mer frequency, TF over GST control).
TTGGCT: the binding signal was 1.18 fold enrichment (6-mer frequency, TF over GST control) with ERF; 1.13 fold enrichment (6-mer frequency, TF over GST control) with ETV3L; 1.11 fold enrichment (6-mer frequency, TF over GST control) with SPDEF; 1.07 fold enrichment (6-mer frequency, TF over GST control) in the assay with ETV7; 1.06 fold enrichment (6-mer frequency, TF over GST control) in the assay with ETV3; 1.13 fold enrichment (6-mer frequency, TF over GST control) with ETV6.
